Results: PubChem BioAssay (NCATS)
Results filed as inconclusive are left out. Unmarked numbers belong to inactive results. Active and inactive are the calls of the source. Calls follow the shape of the dose curve; as a rule, active = well fitted cell-killing curve with a large enough effect; inconclusive = small, poorly fitted or top-dose-only effect, or effect the other way; inactive = no such curve, though single readings can be large or run the other way.

assay: Quantitative High-Throughput drug screen in 47 multiple myeloma cell lines against the NCATS MIPE library collection: KMS28BM_JCRB cell viability assay (AID 1919874); details: CellTiter-Glo ATP, 48 h; series mostly up to 45.8 µM; viability, % of control: at the top concentration; also: nearly all actives have a fitted effect of over 35% in size
Excerpt: PI: Beverly A. Mock Ph.D.
Laboratory of Cancer Biology and Genetics,
Center for Cancer Research, National Cancer Institute,
National Institute of Health, Bethesda, Maryland
Drug resistance and disease progression are common in multiple myeloma (MM) patients, underscoring the need for new therapeutic combinations. […] We hypothesized that effective combinations would reduce MYC expression and enhance p16 activity. […] These preclinical data identify potentially useful drug combinations for evaluation in drug-resistant MM and reveal potential mechanisms of combined drug sensitivity.
Described herein is the primary MIPE qHTS used to cherrypick compounds. Validated compounds were then further tested for potential synergistic activiy.
[1] Peat TJ, Gaikwad SM, Dubois W, Gyabaah-Kessie N, Zhang S, Gorjifard S, Phyo Z, Andres M, Hughitt VK, Simpson RM, Miller MA, Girvin AT, Taylor A, Williams D, D'Antonio N, Zhang Y, Rajagopalan A, Flietner E, Wilson K, Zhang X, Shinn P, Klumpp-Thomas C, McKnight C, Itkin Z, Chen L, Kazandijian D, Zhang J, Michalowski AM, Simmons JK, Keats J, Thomas CJ, Mock BA. Drug combinations identified by high-throughput screening promote cell cycle transition and upregulate Smad pathways in myeloma. Cancer Lett. 2023 Aug 1;568:216284. doi: 10.1016/j.canlet.2023.216284. Epub 2023 Jun 24. PMID: 37356470; PMCID: PMC10408729.
SEQUENCE No. (e.g., 1, 2, 3, etc.); […] (e.g., Cells, Incubation, Reagent, etc.); VALUE and DESCRIPTION.
1; Cells; 5 uL; white, solid bottom 1536-well Greiner assay plate.
2; Compounds; 23 nL; Kalypsis pin tool (Wako USA) equipped with a 1536-well pin head to transfer to the assay plates.
3; Incubation; 48 hours; 37C incubation.
4; Reagent;5uL; CellTiter Glo (Promega).
5; Detector; 425V; Luminescence; Viewlux PerkinElmer.
NOTES (numbers refer to Sequence numbers above)
1. The cell-based screening methods employed in this study were like those previously published. Briefly, the corresponding myeloma cell lines were screened in 1,536-well plates with 500 cells, 5-uL per well for inhibition of cell viability (assessed by measuring ATP levels with CellTiterGlo).
2. NCATS MIPE 4.0 library of approved and investigational drugs were added using the Kalypsis pin tool. Wells treated with DMSO only for 100% viability and media only for 0% viability were used as controls.
3. The assay plates were covered and incubated for 48 hours in a 37C, 5% CO2 incubator with controlled humidity.
4. After 48 hours, CellTilter-GloTM luminescent substrate mix (Promega) reagent was added to the assay plate and plates we incubated for 5 min at room temperature.
5. Signal was measured as median relative luminescence units on a ViewLux (PerkinElmer) multiplate reader.
[1] Heske CM, Davis MI, Baumgart JT, Wilson K, Gormally MV, Chen L, Zhang X, Ceribelli M, Duveau DY, Guha R, Ferrer M, Arnaldez FI, Ji J, Tran HL, Zhang Y, Mendoza A, Helman LJ, Thomas CJ. Matrix Screen Identifies Synergistic Combination of PARP Inhibitors and Nicotinamide Phosphoribosyltransferase (NAMPT) Inhibitors in Ewing Sarcoma. Clin Cancer Res. 2017 Dec 1;23(23):7301-7311. doi: 10.1158/1078-0432.CCR-17-1121. Epub 2017 Sep 12. PMID: 28899971; PMCID: PMC6636827.
Potency is read from the fitted curve at half-maximal effect.

| SMILES | viability, % of control | Potency |
| --- | --- | --- |
| O=C(NOC[C@H](O)CO)c1ccc(F)c(F)c1Nc1ccc(I)cc1F | 111% | – |
| COc1ccc(CC2=NN3C([C@@H](CCc4ccccc4)[C@@H](C)O)=NC(C)C3C(=O)N2)cc1OC (stereo not given in full) | 117% | – |
| Fc1ccc(Cl)cc1-c1nc(Nc2ccncc2)c2nccnc2n1 | 90.7% | – |
| CNC[C@H](O)c1cccc(O)c1 | 122% | – |
| CCCC(CCC)C(=O)O | 111% | – |
| O=C(c1cc(Cc2n[nH]c(=O)c3ccccc23)ccc1F)N1CCN(C(=O)C2CC2)CC1 | 132% | – |
| Cc1cc2c(C(C)C)c(O)c(O)c(C=O)c2c(O)c1-c1c(C)cc2c(C(C)C)c(O)c(O)c(C=O)c2c1O | – | 10.5 µM (active) |
| CCOc1cc(C=C2C(=O)N(c3ccccc3)N=C2C)cc(Cl)c1OCC(=O)OC | 99.7% | – |
| O=C(Nc1nc2ccccc2n1CCN1CCOCC1)c1cccc([N+](=O)[O-])c1 | 107% | – |
| O=C(C=Cc1ccc(/C=C/C(=O)Nc2ccc(C3=NCCN3)cc2)cc1)Nc1ccc(C2=NCCN2)cc1 | 116% | – |
| CC(C)C[C@H](NC(=O)[C@@H](O)[C@H](N)Cc1ccccc1)C(=O)O | – | 16.6 µM (active) |
| Nc1nc2[nH]cc(CCc3ccc(C(=O)N[C@@H](CCC(=O)O)C(=O)O)cc3)c2c(=O)[nH]1 | 107% | – |
| Cc1n[nH]c(C)c1Cc1sc2c(c1C(=O)N1C[C@H](O)CO1)c(=O)n(C)c(=O)n2CC(C)C | 106% | – |
| N=c1nc(N2CCCCC2)cc(N)n1O | 98.3% | – |
| O=C1CCc2cc(OCCCCc3nnnn3C3CCCCC3)ccc2N1 | 98.1% | – |
| COc1ccc(C2=N[C@H](c3ccc(Cl)cc3)[C@H](c3ccc(Cl)cc3)N2C(=O)N2CCNC(=O)C2)c(OC(C)C)c1 | – | 16.6 µM (active) |
| Cc1ccccc1C(OCCN(C)C)c1ccccc1 (stereo not given) | – | 7.43 µM (active) |
| Cc1ccc(-n2nc(C(C)(C)C)cc2NC(=O)Nc2ccc(OCCN3CCOCC3)c3ccccc23)cc1 | 89.2% | – |
| Cc1ccccc1C(C(=O)NC1CCCC1)N(C(=O)Cn1cnc2ccccc21)c1cccc(F)c1 (stereo not given) | 96.6% | – |
| COc1cc2c(cc1OC)CN(CCc1ccc(NC(=O)c3cccc4c(=O)c5cccc(OC)c5[nH]c34)cc1)CC2 | 101% | – |

| SMILES | viability, % of control | Potency |
| --- | --- | --- |
| Cn1cnc([N+](=O)[O-])c1Sc1ncnc2nc[nH]c12 | – | 5.9 µM (active) |
| O=c1[nH]c(-c2ccc(C(F)(F)F)cc2)nc2c1CSCC2 | 97.9% | – |
| CC(c1cc2ccccc2s1)N(O)C(N)=O (stereo not given) | 115% | – |
| O=C1CCC(N2C(=O)c3ccccc3C2=O)C(=O)N1 (stereo not given) | 99% | – |
| Nc1cccc(S(=O)(=O)N2CCCN(S(=O)(=O)c3ccc4c(c3)OCCO4)CC2)c1 | 101% | – |
| Cc1csc(NC(=O)c2sc3nc4c(c(C(F)(F)F)c3c2N)CCC4)n1 | – | 26.4 µM (active) |
| CN(C)c1ccc(C2Nc3ccc4ccccc4c3C3=C2C(=O)CC(C)(C)C3)cc1Br (stereo not given) | 107% | – |
| NCCCC(N)(C(=O)O)C(F)F (stereo not given) | 95.4% | – |
| CNC(=O)c1ccc(N2C(=S)N(c3ccc(C#N)c(C(F)(F)F)c3)C(=O)C2(C)C)cc1F | 102% | – |
| Clc1cccc(Cl)c1NC1=NCCN1 | 120% | – |
| CCOC(=O)N1CCC(=C2c3ccc(Cl)cc3CCc3cccnc32)CC1 | – | 23.5 µM (active) |
| Cn1c(=O)c(F)c(Nc2ccc(I)cc2F)c2c(=O)n(C[C@@H](O)CO)cnc21 | 109% | – |
| C[C@]12CC[C@H](O)CC1=CC[C@@H]1[C@H]2CC[C@]2(C)C(c3cccnc3)=CC[C@H]12 | 101% [at 23.2 µM] | – |
| NC(=O)c1cnccn1 | 119% | – |
| N[C@@H]1CONC1=O | 93.2% | – |
| COCC(=O)NCC=Cc1ccc2ncnc(Nc3ccc(Oc4ccc(C)nc4)c(C)c3)c2c1 | – | 29.6 µM (active) |
| CS(=O)(=O)c1cccc(CNc2nc(Nc3ccc4c(c3)CCC(=O)N4)ncc2C(F)(F)F)c1 | – | 16.6 µM (active) |
| CCOc1cc(N2CCC(O)CC2)ccc1Nc1ncc2c(n1)N(C)c1ccccc1C(=O)N2C | – | 4.69 µM (active) |
| CO[C@@H]1[C@H](N(C)C(=O)c2ccccc2)C[C@H]2O[C@]1(C)n1c3ccccc3c3c4c(c5c6ccccc6n2c5c31)C(=O)NC4 | – | 2.96 µM (active) |
| Cc1cnc(Nc2ccc(OCCN3CCCC3)cc2)nc1Nc1cccc(S(=O)(=O)NC(C)(C)C)c1 | – | 0.935 µM (active) |
